From PubChem BioAssay AID602400 (Sanford-Burnham Center for Chemical Genomics, 2012)
Activity calls are given as the source filed them. No rule for the calls is given here.

Assay: off-target activity on Bfl-1 – biochemical, set 4, counter-screen for UBC13 polyubiquitination inhibitor project, SAR follow-up (AID 602400)
Settings: Bfl-1 counterscreen for UBC13 inhibitors
For `O=C(NCc1cccc(Cl)c1)C1CCN(c2ncnc3c2nc2n3CCCCC2)CC1`, the IC50 was > 100 µM (inactive).
For `CCCN1CCN(C(=O)C2CCN(c3ncnc4c3nc3n4CCCCC3)CC2)CC1`, the IC50 was > 100 µM (inactive).
For `O=C(NCc1ccc(Cl)c(Cl)c1)C1CCCN(c2ncnc3c2nc2n3CCCCC2)C1` (stereo not drawn), the IC50 was > 100 µM (inactive).
With `O=C(Nc1ccc(CN2CCCCC2)cc1)C1CCN(c2ncnc3c2nc2n3CCCCC2)CC1` the IC50 was > 100 µM (inactive).
For `Cc1ccc(NC(=O)C2CCN(c3ncnc4c3nc3n4CCCCC3)CC2)c(Cl)c1`, the IC50 was > 100 µM (inactive).
For `O=C(NCc1ccc(Cl)c(Cl)c1)C1CCN(c2ncnc3c2nc2n3CCCCC2)CC1`, the IC50 was > 100 µM (inactive).
In the case of `Cc1ccc(NC(=O)C2CCN(c3ncnc4c3nc3n4CCCCC3)CC2)cc1F`, the IC50 is reported as > 100 µM (inactive).
With `CC1CCCCN1C(=O)C1CCN(c2ncnc3c2nc2n3CCCCC2)CC1` (stereo not drawn) the IC50 was > 100 µM (inactive).
In the case of `O=C(NCC1CCN(Cc2ccccc2Cl)CC1)C1CCCN(c2ncnc3c2nc2n3CCCCC2)C1` (stereo not drawn), the IC50 is reported as > 100 µM (inactive).
For `Cc1cccc(NC(=O)C2CCCN(c3ncnc4c3nc3n4CCCCC3)C2)c1` (stereo not drawn), the IC50 was > 100 µM (inactive).
For `Cc1ccccc1CN1CCC(CNC(=O)C2CCCN(c3ncnc4c3nc3n4CCCCC3)C2)CC1` (stereo not drawn), the IC50 was > 100 µM (inactive).
In the case of `Cc1cc(C)cc(NC(=O)C2CCN(c3ncnc4c3nc3n4CCCCC3)CC2)c1`, the IC50 is reported as 72.9 µM (active).
For `O=C(C1CCN(c2ncnc3c2nc2n3CCCCC2)CC1)N1CCOCC1`, the IC50 was > 100 µM (inactive).
In the case of `Cc1ccc(C)c(CN2CCC(CNC(=O)C3CCCN(c4ncnc5c4nc4n5CCCCC4)C3)CC2)c1` (stereo not drawn), the IC50 is reported as > 100 µM (inactive).
With `O=C(NCC1CCN(Cc2ccccc2Cl)CC1)C1CCCN(c2ncnc3c2nc2n3CCCC2)C1` (stereo not drawn) the IC50 was > 100 µM (inactive).
For `Cc1ccc(NC(=O)C2CCCN(c3ncnc4c3nc3n4CCCC3)C2)cc1C` (stereo not drawn), the IC50 was > 100 µM (inactive).
In the case of `Cc1ccc(NC(=O)C2CCCN(c3ncnc4c3nc3n4CCCCC3)C2)cc1F` (stereo not drawn), the IC50 is reported as > 100 µM (inactive).
For `Cc1cc(C)cc(NC(=O)C2CCCN(c3ncnc4c3nc3n4CCCCC3)C2)c1` (stereo not drawn), the IC50 was > 100 µM (inactive).
For `Cc1ccc(NC(=O)C2CCCN(c3ncnc4c3nc3n4CCCC3)C2)cc1F` (stereo not drawn), the IC50 was > 100 µM (inactive).
For `Cc1cc(Cl)ccc1NC(=O)C1CCN(c2ncnc3c2nc2n3CCCCC2)CC1`, the IC50 was > 100 µM (inactive).
With `Cc1ccc(C)c(N2CCN(CCCNC(=O)C3CCCN(c4ncnc5c4nc4n5CCCCC4)C3)CC2)c1` (stereo not drawn) the IC50 was > 100 µM (inactive).
With `Cc1cccc(NC(=O)C2CCN(c3ncnc4c3nc3n4CCCC3)CC2)c1` the IC50 was 23 µM (active).
In the case of `O=C(C1CCN(c2ncnc3c2nc2n3CCCCC2)CC1)N1CCN(c2ccccc2)CC1`, the IC50 is reported as > 100 µM (inactive).
With `CC1CC(C)CN(C(=O)C2CCN(c3ncnc4c3nc3n4CCCCC3)CC2)C1` (stereo not drawn) the IC50 was > 100 µM (inactive).
With `O=C(Nc1cc(F)ccc1F)C1CCN(c2ncnc3c2nc2n3CCCCC2)CC1` the IC50 was > 100 µM (inactive).
With `O=C(NCC1CCN(Cc2cccc(Cl)c2)CC1)[C@H]1CCCN(c2ncnc3c2nc2n3CCCCC2)C1` the IC50 was > 100 µM (inactive).
For `O=C(NCC1CCN(Cc2ccccc2F)CC1)C1CCCN(c2ncnc3c2nc2n3CCCCC2)C1` (stereo not drawn), the IC50 was > 100 µM (inactive).
With `O=C(NCC1CCN(Cc2cccc(Cl)c2)CC1)[C@H]1CCCN(c2ncnc3c2nc2n3CCCC2)C1` the IC50 was > 100 µM (inactive).
In the case of `Cc1ccc(NC(=O)C2CCN(c3ncnc4c3nc3n4CCCCC3)CC2)cc1Cl`, the IC50 is reported as > 100 µM (inactive).
For `O=C(NCc1cccc(Cl)c1)C1CCN(c2ncnc3c2nc2n3CCCC2)CC1`, the IC50 was > 100 µM (inactive).
In the case of `O=C(NCCCN1CCN(c2ccc(F)cc2)CC1)C1CCCN(c2ncnc3c2nc2n3CCCCC2)C1` (stereo not drawn), the IC50 is reported as > 100 µM (inactive).
With `O=C(C1CCN(c2ncnc3c2nc2n3CCCCC2)CC1)N1CCC(Cc2ccccc2)CC1` the IC50 was > 100 µM (inactive).
With `O=C(Nc1cccc(Cl)c1)C1CCN(c2ncnc3c2nc2n3CCCCC2)CC1` the IC50 was > 100 µM (inactive).
In the case of `O=C(NCC1CCN(Cc2ccc(Cl)cc2)CC1)C1CCCN(c2ncnc3c2nc2n3CCCC2)C1` (stereo not drawn), the IC50 is reported as 76.8 µM (active).
For `CCC1CCCCN1CCCNC(=O)C1CCN(c2ncnc3c2nc2n3CCCCC2)CC1` (stereo not drawn), the IC50 was > 100 µM (inactive).
In the case of `Cc1c(Cl)cccc1NC(=O)C1CCN(c2ncnc3c2nc2n3CCCCC2)CC1`, the IC50 is reported as > 100 µM (inactive).
With `Cc1cccc(NC(=O)C2CCN(c3ncnc4c3nc3n4CCCCC3)CC2)c1` the IC50 was > 100 µM (inactive).
For `Cc1ccc(NC(=O)C2CCN(c3ncnc4c3nc3n4CCCC3)CC2)cc1Br`, the IC50 was 14.7 µM (active).
